Assay results from PubChem BioAssay.
Unmarked numbers belong to inactive results. No rule for the calls is given here.

These compounds were tested against Pantothenate synthetase (Mycobacterium tuberculosis (strain ATCC 25618 / H37Rv)) (UniProt P9WIL5) (assay: Recombinant Mtb pantothenate synthetase (PanC) inhibitors, coupled enzyme, confirmatory (AID 375;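 also: 0% = full reaction with vehicle and 100% = no enzyme background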)). Settings: coupled enzyme assay; at 10 µM, stronger effect = higher value.
Sequence of Pantothenate synthetase (Mycobacterium tuberculosis (strain ATCC 25618 / H37Rv)) (P9WIL5 whole entry, looked up): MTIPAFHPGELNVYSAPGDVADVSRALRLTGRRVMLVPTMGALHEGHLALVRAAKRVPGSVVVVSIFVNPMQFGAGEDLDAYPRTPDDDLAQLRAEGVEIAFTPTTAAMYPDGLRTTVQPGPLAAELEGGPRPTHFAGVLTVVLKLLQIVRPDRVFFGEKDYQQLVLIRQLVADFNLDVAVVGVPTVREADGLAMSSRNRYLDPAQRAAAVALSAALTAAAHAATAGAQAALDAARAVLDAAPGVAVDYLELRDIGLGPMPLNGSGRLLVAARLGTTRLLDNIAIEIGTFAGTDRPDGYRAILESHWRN
CCCCP(=O)(CCCC)Cc1ccccc1O was tested, and the inhibition was 0%.
In the case of N#CCCN1CCN(S(=O)(=O)c2ccc(S(=O)(=O)NC3CCCC3)cc2)CC1, the inhibition is reported as 0%.
COc1cccc(OC)c1C(=O)N1CCN(S(=O)(=O)c2ccc(C)cc2)CC1 gave an inhibition of 1%.
With CCOc1ccc(N(CC(=O)NCC2CCCO2)S(=O)(=O)c2ccc(OC)c(OC)c2)cc1 (stereo not given) the inhibition was 0%.
Work on Cc1ccc2[nH]c3c(c2c1)CN(C(=O)CN1CCN(c2cccc(C)c2C)CC1)CC3 yielded an inhibition of 0%.
Cn1c(=O)c2c(nc(SCC(=O)NCc3ccc4c(c3)OCO4)n2Cc2ccccc2)n(C)c1=O was tested, and the inhibition was 0%.
In the case of CCCCOc1ccc(CC(=O)NO)cc1, the inhibition is reported as 9%.
In the case of Cc1ccccc1-c1nc(CS(=O)(=O)CC(=O)N(C)C2CCCCC2)c(C)o1, the inhibition is reported as 0%.
With COC(=O)C(C)Sc1nnc2n(-c3cccc(C)c3)c(=O)c3c4c(sc3n12)CCCC4 (stereo not given) the inhibition was 1%.
Compound CC1CN(Cc2nc3c(c(=O)[nH]c(=O)n3C)n2CC(N)=O)CC(C)O1 (stereo not given) has an inhibition of 4%.
CN1C(=O)C2(NCCc3c2[nH]c2ccccc32)c2ccccc21 (stereo not given) was tested, and the inhibition was 1%.
COCCn1c(-c2ccc(OC)c(OC)c2)nc2ccccc21 showed an inhibition of 0%.
With CCOC(=O)c1cccnc1SCC(=O)NC(C)CC (stereo not given) the inhibition was 0%.
COc1ccc(NC(=O)CSc2nc3c(c(=O)n2-c2ccccc2OC)SCC3)cc1 was tested, and the inhibition was 3%.
CC(C)CN(CC(C)C)c1nc(N)c(C#N)c(CC#N)c1C#N was tested, and the inhibition was 0%.
Compound Cc1sc2nc(SCC(=O)Nc3c(C)n(C)n(-c4ccccc4)c3=O)n(C)c(=O)c2c1C has an inhibition of 0%.
With Cc1c(CNCc2cccs2)c(C(=O)O)c(C)n1Cc1ccccc1 the inhibition was 0%.
Compound CC1Cc2ccccc2N1C(=O)c1cnsn1 (stereo not given) has an inhibition of 0%.
COC(=O)CCSCc1cn2cc(Cl)ccc2n1 was tested, and the inhibition was 0%.
CC(=NCC1CCNCC1)C1=C(O)CC(C)(C)CC1=O showed an inhibition of 0%.
For CCCCC(c1nnnn1CS(=O)(=O)c1ccc(C)cc1)N1CCN(c2ccccc2)CC1 (stereo not given), the inhibition was 0%.
CCCC(=O)OCCn1c(Br)nc2c1c(=O)[nH]c(=O)n2C gave an inhibition of 7%.
CCSc1nnc(-c2ccc(OC)cc2)o1 was tested, and the inhibition was 0%.
Work on CC(C)CSc1nc2ccccc2n1CC(N)=O yielded an inhibition of 5%.
For CCOc1ccc(C(C)=O)cc1COc1ccc(-n2cnnn2)cc1, the inhibition was 13%.
Work on N#CC(C(=O)CCN1C(=O)C2CC=CCC2C1=O)c1nc2ccccc2[nH]1 (stereo not given) yielded an inhibition of 0%.
COc1ccccc1N1CCN(C(=O)c2oc3cc(C)c(C)cc3c2C)CC1 gave an inhibition of 0%.
With Cc1cc(=O)n2nc(-c3ccccc3)sc2n1 the inhibition was 0%.
Work on Cc1nc(SCC(=O)CC(=O)OC(C)C)c(C#N)c(C)c1C yielded an inhibition of 0%.
Compound Cc1cccc(N2CN=c3s/c(=C\c4ccncc4)c(=O)n3C2)c1 has an inhibition of 6%.
Compound O=C(CN1C(=O)NC2(CCCCCC2)C1=O)N1CCC(Cc2ccccc2)CC1 has an inhibition of 2%.
Compound S=c1[nH]nc(Cc2ccccc2)n1-c1ccccc1 has an inhibition of 1%.
O=S(=O)(NCc1cn2ccsc2n1)c1ccc2c(c1)OCCO2 showed an inhibition of 0%.
Work on CSCCC(NC(=O)c1ccco1)C(=O)OC(C)C(=O)NC(=O)NC1CCCCC1 (stereo not given) yielded an inhibition of 0%.
For CCC(=O)N/C(N)=N/c1nc(C)c2cc(OC)ccc2n1, the inhibition was 0%.
Compound CCOC(=O)N1CCN(C(=O)Nc2ccc3oc(C)nc3c2)CC1 has an inhibition of 7%.
With CCN(CC)S(=O)(=O)c1ccc(Cl)c(C(=O)OC)c1 the inhibition was 8%.
With COc1cc(C(O)c2nc3ccccc3n2C)cc(OC)c1OC (stereo not given) the inhibition was 0%.
For Cc1cc(=O)n2nc(N3CCCC(C(=O)N4CCN(C)CC4)C3)sc2n1 (stereo not given), the inhibition was 1%.
Work on CSc1nc(N2CCOCC2)c2ccccc2n1 yielded an inhibition of 0%.
